Data as given in PubChem BioAssay (NCATS).
Records with an inconclusive call do not appear. Active and inactive are the calls of the source. Unless noted, calls follow the shape of the dose curve; as a rule, active = well fitted curve in the direction sought with a large enough effect; inconclusive = small, poorly fitted or top-dose-only effect, or another doubt; inactive = no such curve, though single readings can be large; an effect the other way counts as inactive or inconclusive.

Legend:
[1] = target: Ubiquitin carboxyl-terminal hydrolase 1 (Homo sapiens) (UniProt O94782); test: Inhibitors of USP1/UAF1: Pilot qHTS (AID 504865); also: potency is read from the fitted curve at half-maximal effect; nearly all actives have a fitted effect of over 35% in size
Procedure, shortened: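 Kinetic fluorescence assay: 1nM USP1/UAF1, 15 min compound preincubation, then 150nM Ub-Rho; 480/540 nm.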

[2] = target: Luciferin 4-monooxygenase (Photinus pyralis) (UniProt P08659); test: Biochemical firefly luciferase enzyme assay for NPC (AID 624030);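 also: purified P. pyralis luciferase at 10 nM with luciferin and ATP substrate; nearly all actives have a fitted effect of over 70% in size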
Procedure, shortened: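 Purified P. pyralis luciferase at 10 nM in 50 mM Tris Acetate (final), luminescence read within 5 minutes of enzyme addition to compounds. Activity normalised to PTC124 versus DMSO; concentration-response curves classed by r2, magnitude and activity.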

[3] = S16 Schwann cell viability assay (CellTiter-Glo assay) (AID 624031); also: potency is read from the fitted curve at half-maximal effect; nearly all actives have a fitted effect of over 70% in size
Procedure, shortened: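 Luminescent ATP read-out (CellTiter-Glo) after 24 h compound exposure of native S16 rat Schwann cells at 37 °C. Signals were normalized between cell-free wells and DMSO-treated cells, set as 0% activity.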

[4] = S16 Schwann cell PMP22 intronic element firefly luciferase assay (AID 624032); also: potency is read from the fitted curve at half-maximal effect; nearly all actives have a fitted effect of over 30% in size
Procedure, shortened: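 Rat S16 Schwann cells stably carrying firefly luciferase driven by a PMP22 intronic element, in 10% FBS, treated 24 h at 37 C. ONE-Glo luminescence normalized to PTC124 control and DMSO (0%); curves classed by r2, magnitude and activity.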

[5] = S16 Schwann cell PMP22 intronic element beta-lactamase assay (AID 624044; calls by dose curve; also: potency is read from the fitted curve at half-maximal effect; nearly all actives have a fitted effect of over 15% in size)
Procedure, shortened: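 Beta-lactamase reporter under a PMP22 intronic regulatory element in stable S16 rat Schwann cells; 24 h compound exposure. 460 nm blue signal normalized between DMSO (0%) and potassium clavulanate, with 535 nm FRET tracking viability; curves classed by r2 and response.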

[6] = qHTS Assay for Identifying Gametocytocidal Compounds (AID 743244); also: potency is read from the fitted curve at half-maximal effect; conditions: P. falciparum 3D7 stage III-V gametocytes, alamarBlue, 72 h; max response: active compounds read low
Procedure, shortened: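 3D7 gametocytes, stages III–V, 20,000/well; cpd 72 h, 37 °C/5% CO2; + alamarBlue 24 h; fluor. Ex 525/Em 598.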

3D7 = test: qHTS profiling for inhibitors of Plasmodium falciparum proliferation (AID 504749); also: potency is read from the fitted curve at half-maximal effect; nearly all actives have a fitted effect of over 60% in size; conditions: P. falciparum in erythrocytes, SYBR Green DNA, 72 h; series mostly up to 28.7 µM
Procedure, shortened: (§1)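 Each compound contacts P. falciparum-infected red blood cells for 72 h at 37 C; lysis buffer (Tris, EDTA, saponin, Triton X, SYBR Green I) is added and fluorescence measured next morning; values normalized to controls.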

7G8 = test: as above; conditions: P. falciparum in erythrocytes, SYBR Green DNA, 72 h; series mostly up to 28.7 µM
Procedure, shortened: as §1

AA1029 = test: as above; conditions: P. falciparum in erythrocytes, SYBR Green DNA, 72 h; series mostly up to 28.7 µM
Procedure, shortened: as §1

AS120 = test: as above; conditions: P. falciparum in erythrocytes, SYBR Green DNA, 72 h; series mostly up to 28.7 µM
Procedure, shortened: as §1

ATS189 = test: as above; conditions: P. falciparum in erythrocytes, SYBR Green DNA, 72 h; series mostly up to 28.7 µM
Procedure, shortened: as §1

ATS95 = test: as above; conditions: P. falciparum in erythrocytes, SYBR Green DNA, 72 h; series mostly up to 28.7 µM
Procedure, shortened: as §1

C2A = test: as above; conditions: P. falciparum in erythrocytes, SYBR Green DNA, 72 h; series mostly up to 28.7 µM
Procedure, shortened: as §1

CP185 = test: as above; conditions: P. falciparum in erythrocytes, SYBR Green DNA, 72 h; series mostly up to 28.7 µM
Procedure, shortened: as §1

CP191 = test: as above; conditions: P. falciparum in erythrocytes, SYBR Green DNA, 72 h; series mostly up to 28.7 µM
Procedure, shortened: as §1

CP192 = test: as above; conditions: P. falciparum in erythrocytes, SYBR Green DNA, 72 h; series mostly up to 28.7 µM
Procedure, shortened: as §1

CP194 = test: as above; conditions: P. falciparum in erythrocytes, SYBR Green DNA, 72 h; series mostly up to 28.7 µM
Procedure, shortened: as §1

CP201 = test: as above; conditions: P. falciparum in erythrocytes, SYBR Green DNA, 72 h; series mostly up to 28.7 µM
Procedure, shortened: as §1

CP203 = test: as above; conditions: P. falciparum in erythrocytes, SYBR Green DNA, 72 h; series mostly up to 28.7 µM
Procedure, shortened: as §1

CP211 = test: as above; conditions: P. falciparum in erythrocytes, SYBR Green DNA, 72 h; series mostly up to 28.7 µM
Procedure, shortened: as §1

CP215 = test: as above; conditions: P. falciparum in erythrocytes, SYBR Green DNA, 72 h; series mostly up to 28.7 µM
Procedure, shortened: as §1

CP217 = test: as above; conditions: P. falciparum in erythrocytes, SYBR Green DNA, 72 h; series mostly up to 28.7 µM
Procedure, shortened: as §1

CP237 = test: as above; conditions: P. falciparum in erythrocytes, SYBR Green DNA, 72 h; series mostly up to 28.7 µM
Procedure, shortened: as §1

CP238 = test: as above; conditions: P. falciparum in erythrocytes, SYBR Green DNA, 72 h; series mostly up to 28.7 µM
Procedure, shortened: as §1

CP247 = test: as above; conditions: P. falciparum in erythrocytes, SYBR Green DNA, 72 h; series mostly up to 28.7 µM
Procedure, shortened: as §1

CP250 = test: as above; conditions: P. falciparum in erythrocytes, SYBR Green DNA, 72 h; series mostly up to 28.7 µM
Procedure, shortened: as §1

CP252 = test: as above; conditions: P. falciparum in erythrocytes, SYBR Green DNA, 72 h; series mostly up to 28.7 µM
Procedure, shortened: as §1

CP256 = test: as above; conditions: P. falciparum in erythrocytes, SYBR Green DNA, 72 h; series mostly up to 28.7 µM
Procedure, shortened: as §1

CP260 = test: as above; conditions: P. falciparum in erythrocytes, SYBR Green DNA, 72 h; series mostly up to 28.7 µM
Procedure, shortened: as §1

CP262 = test: as above; conditions: P. falciparum in erythrocytes, SYBR Green DNA, 72 h; series mostly up to 28.7 µM
Procedure, shortened: as §1

CP265 = test: as above; conditions: P. falciparum in erythrocytes, SYBR Green DNA, 72 h; series mostly up to 28.7 µM
Procedure, shortened: as §1

CP266 = test: as above; conditions: P. falciparum in erythrocytes, SYBR Green DNA, 72 h; series mostly up to 28.7 µM
Procedure, shortened: as §1

CP268 = test: as above; conditions: P. falciparum in erythrocytes, SYBR Green DNA, 72 h; series mostly up to 28.7 µM
Procedure, shortened: as §1

Measured: Potency

Ubiquitin carboxyl-terminal hydrolase 1 (Homo sapiens), sequence (O94782 whole entry, looked up): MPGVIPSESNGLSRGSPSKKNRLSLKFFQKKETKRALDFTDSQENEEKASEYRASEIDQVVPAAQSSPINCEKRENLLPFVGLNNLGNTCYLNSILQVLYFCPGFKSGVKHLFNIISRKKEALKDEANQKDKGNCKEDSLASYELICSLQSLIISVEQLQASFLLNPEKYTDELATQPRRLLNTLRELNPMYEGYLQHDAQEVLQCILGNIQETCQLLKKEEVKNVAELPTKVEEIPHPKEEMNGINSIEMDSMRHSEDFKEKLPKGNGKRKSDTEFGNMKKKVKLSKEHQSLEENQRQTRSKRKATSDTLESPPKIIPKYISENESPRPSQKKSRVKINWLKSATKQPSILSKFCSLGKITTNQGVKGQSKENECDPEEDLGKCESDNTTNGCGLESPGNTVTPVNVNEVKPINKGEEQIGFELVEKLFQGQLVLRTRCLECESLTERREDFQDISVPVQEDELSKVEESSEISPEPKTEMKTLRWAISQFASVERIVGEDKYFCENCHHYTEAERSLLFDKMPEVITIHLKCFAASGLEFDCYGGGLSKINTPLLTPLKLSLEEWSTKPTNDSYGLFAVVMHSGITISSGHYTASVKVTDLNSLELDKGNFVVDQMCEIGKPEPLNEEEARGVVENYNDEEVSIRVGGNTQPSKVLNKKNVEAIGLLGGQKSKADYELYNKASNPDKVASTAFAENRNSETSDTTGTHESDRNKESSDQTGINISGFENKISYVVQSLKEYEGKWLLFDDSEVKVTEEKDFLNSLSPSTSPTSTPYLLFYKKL
Luciferin 4-monooxygenase (Photinus pyralis), sequence (P08659 whole entry, looked up): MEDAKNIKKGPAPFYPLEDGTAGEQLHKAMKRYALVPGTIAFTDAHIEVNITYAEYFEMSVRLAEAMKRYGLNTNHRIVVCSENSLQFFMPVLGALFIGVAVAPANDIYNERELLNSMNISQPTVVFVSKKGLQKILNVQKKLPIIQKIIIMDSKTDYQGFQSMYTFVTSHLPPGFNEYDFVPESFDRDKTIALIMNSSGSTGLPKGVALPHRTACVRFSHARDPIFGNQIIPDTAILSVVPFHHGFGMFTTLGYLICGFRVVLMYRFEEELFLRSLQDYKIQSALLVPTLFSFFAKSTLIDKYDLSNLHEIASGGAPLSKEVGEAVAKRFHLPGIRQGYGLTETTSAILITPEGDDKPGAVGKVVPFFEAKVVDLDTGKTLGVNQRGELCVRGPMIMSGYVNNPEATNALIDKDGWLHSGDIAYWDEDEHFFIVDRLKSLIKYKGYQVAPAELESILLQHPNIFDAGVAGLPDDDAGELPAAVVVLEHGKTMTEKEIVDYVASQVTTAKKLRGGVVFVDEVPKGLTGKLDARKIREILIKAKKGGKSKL

CCCCCCCCCC[N+](C)(C)CCCCCCCCCC
active: [1] 31.6 µM | [3] 18.1 µM | [4] 16.1 µM | [5] 25.1 µM | [6] 7.94 µM | 3D7 2 µM | 7G8 2 µM | AA1029 7.08 µM | AS120 6.31 µM | ATS189 7.08 µM | ATS95 6.31 µM | C2A 4.47 µM | CP185 4.47 µM | CP191 3.98 µM | CP192 4.78 µM | CP194 6.75 µM | CP201 9.53 µM | CP203 6.75 µM | CP211 9.53 µM | CP215 8.49 µM | CP217 4.47 µM | CP237 7.08 µM | CP238 5.62 µM | CP247 4.47 µM | CP250 4.47 µM | CP252 7.08 µM | CP256 4.47 µM | CP260 3.98 µM | CP262 5.36 µM | CP265 5.01 µM | CP266 6.75 µM | CP268 6.01 µM
inactive: [2]
